The sample as a whole holds a higher share of hits than the screen did.
Vaccinia pol inh: vaccinia E9 polymerase processive synthesis inhibition | in vitro processive DNA synthesis, absorbance read-out; active compounds read low | normalized absorbance, % (test concentration not listed) | hit rate 0.94% among 46,000 | AID 493162; in the data active means normalized absorbance mostly below about 85%, no sharp cut-off; inactive means mostly above about 86%
An asterisk follows results filed as active; ! = not active in a repeat.

SMILES	Vaccinia pol inh
O=C1c2ccccc2-c2onc3c(Br)cc(NCc4ccccc4)c1c23	98.9
O=C(CC(Sc1ccc(Cl)cc1)c1ccc(Cl)cc1)C1CC1 (stereo unspecified)	100.5
Cc1cccc(C)c1N1CCc2cn[nH]c21	94.9
COc1ccccc1OCCn1cc(/C=C2/SC(=S)NC2=O)c2ccccc21	100.0
COc1cc2nc(N3CCN(C(=O)c4ccco4)CC3)nc(N)c2cc1OC	85.0*!
CCC(C)NS(=O)(=O)c1cccs1 (stereo unspecified)	98.9
O=C1/C(=C/c2ccco2)CC/C1=C\c1ccco1	24.2*
COc1ccccc1CNC(=O)c1cn(C2CCCC2)c(=O)c2c1c1ccccc1n2C	100.8
Nc1c(C(=O)Nc2ccc(Cl)cc2)oc2ccccc12	99.9
O=C(O)CSCC(=O)N1CCN(C2c3ccccc3-c3ccccc32)CC1	96.2
CN[C@@H]1CC2(C)OC([C@@H]1OC)n1c3ccccc3c3c4c(c5c6ccccc6n2c5c31)C(=O)NC4 (stereo partly specified)	55.7*
COc1ccc(-c2nnc3s/c(=C\c4ccco4)c(=O)n23)cc1OC	99.9
Cc1cc(NC(=O)CCn2c(=O)sc3ccccc32)no1	100.3
Cc1ccc(-c2cc(C(=O)N3CCCCC3C)c3ccccc3n2)cc1 (stereo unspecified)	99.3
COc1ccc2c(OC)ccc3c2c1C=CC3=O	56.2*
Cc1ccc(NC(=O)Cc2c[nH]c3ccccc23)cc1	103.2
COc1ccc2[nH]c3c(N(C)C)ncnc3c2c1	64.0*
CCCOC(=O)CN1C(=O)/C(=C/c2ccccc2)SC1=S	85.7
O=C(NCCCN1CCCC1=O)c1ccc(N2CCCC2=O)cc1	103.0
CCOc1ccc(C(CC(=O)O)NC(=O)c2c(-c3ccccc3)noc2C)cc1 (stereo unspecified)	106.3
O=C(Nc1nc(=S)ss1)c1ccccc1Cl	68.8*
Fc1cccc(CSCc2c(F)cccc2Cl)c1	108.4
CCOC(=O)c1c(C)nn(-c2ccnc3cc(Cl)ccc23)c1C	112.0
Cc1ccc(-n2nnnc2-c2nc3ccccc3s2)cc1	110.6
CNC(=O)COc1ccc(-c2nn(C)c(=O)c3ccccc23)cc1	76.2*
SMILES	Vaccinia pol inh
CNCc1cc2ccccc2s1	100.4
CCCC(=O)Nc1cccc(N)c1	100.8
O=C(CN1C(=O)c2ccccc2C1=O)Nc1ccc(F)cc1	100.7
Cc1ccnc(SCC(=O)Nc2cccc(C(F)(F)F)c2)n1	93.9
CC1CCc2nc(SC3CC(=O)C4OCC3O4)nc(C(F)(F)F)c2C1 (stereo unspecified)	99.7
O=C1CC(c2cccc(O)c2)Nc2ccc3ccccc3c21 (stereo unspecified)	61.9*
Cc1ccc(-n2c(O)c(C=NCC3CCCO3)c3ccccc3c2=O)cc1C (stereo unspecified)	94.1
CCN1C(=O)c2ccccc2S(=O)c2ccc(C(=O)NCC(OC)OC)cc21 (stereo unspecified)	101.6
O=C(NCCCN1CCOCC1)c1cc2ccccc2o1	105.0
Cc1ccc(S(=O)(=O)NCCSc2ncccn2)cc1	99.7
FC(F)(F)c1ccccc1C1NCc2ccccc2-n2cccc21 (stereo unspecified)	99.6
Nc1c2c(nc3ccccc13)N(C1CCCCC1)CC2	87.4*
O=C(c1cc2ccccc2oc1=O)N1CCOCC1	106.0
CCOC(=O)c1oc2ccccc2c1CO	77.0*
O=C(Nc1ccccc1C(=O)O)OCC1c2ccccc2-c2ccccc21	41.1*
CCN(Cc1ccncc1)C(=O)c1cc2c(C)nn(-c3ccc(Cl)cc3)c2s1	96.3
OCCNc1ncnc2ccccc12	99.1
CC1CN(C(=O)CS(=O)(=O)c2ccc(F)cc2)CC(C)O1 (stereo unspecified)	95.3
Cc1ccsc1C1C(C#N)=C(N)Oc2nc(-c3ccccc3)[nH]c21 (stereo unspecified)	100.9
Cc1ccc(-c2nc3ccccc3s2)cc1	70.7*
Cc1ccc(N2C(=O)CC(Sc3ccccc3C(=O)O)C2=O)c(C)c1 (stereo unspecified)	97.7
CC(C)(C)C(=O)CSC1=NCCS1	94.6
Cc1ccc2c(c1)N(C(=O)N1CCC(C(=O)O)CC1)CC(C)O2 (stereo unspecified)	93.6
CCOc1ccc(N2CCc3c2nc2ccc(Br)cc2c3N)cc1	98.9
Cc1nc2ccc(NC(=O)COc3ccc(Cl)cc3)cc2s1	96.1
SMILES	Vaccinia pol inh
COc1ccc(N2CCc3c(C)c(C#N)c4nc5ccccc5n4c32)cc1	103.8
O=C1/C(=C/c2ccco2)CC(c2ccccc2)C/C1=C\c1ccco1 (stereo unspecified)	92.1
Cc1csc2sc(COC(=O)Nc3ccccc3)c(C)c12	99.4
CN(Cc1ccccc1)C(=O)CNc1ccc(Br)cc1	102.2
COC(=O)c1ccccc1NC(=O)CCc1ccc(OC)cc1	100.5
CCc1sc(N)nc1-c1ccc(Cl)cc1	98.6
COc1ccc2ccccc2c1C=Nc1cccc(CO)c1	100.3
Cc1ccc(-c2csc3ncnc(SCCC(=O)O)c23)cc1	96.1
CN1c2ccccc2C(=O)/C(=C\Nc2cc(C(F)(F)F)cc(C(F)(F)F)c2)S1(=O)=O	84.6
OC(C#CCN1CCOCC1)c1cccs1 (stereo unspecified)	99.9
CCN(CC)S(=O)(=O)c1ccc(-c2nc3ccccc3s2)cc1	99.0
Nc1cccc(NC(=O)CCC(=O)O)c1	72.1*
O=P(O)(c1ccccc1)c1nc2c(s1)CCCC2	99.5
Cc1[nH]n(-c2cccc(Cl)c2)c(=O)c1N=O	67.3*
COc1ccc2nc(C)cc(SCC(=O)c3ccc(Cl)cc3)c2c1	98.1
Cc1ccc(C)n1-c1sccc1C(=O)CC#N	109.5
O=C(/C=N/O)Nc1ccccc1C(=O)O	94.2
Nc1ccc(CCc2nc3ccccc3[nH]2)cc1	100.3
O=S1(=O)NC(=NCc2ccco2)c2ccccc21	104.3
Cc1ccc(-c2nc(C(=O)Nc3ccc(Cl)cc3)c3n2CCCCC3)cc1	95.1
CCC(=O)c1cc(Cl)cc(Cl)c1O	97.4
O=C1NC(=S)S/C1=C/c1ccc(-c2cccc(C(F)(F)F)c2)o1	79.5*
COc1cc2c(cc1OC)C(c1ccccc1)N(C(=O)CSc1nc3ccccc3o1)CC2 (stereo unspecified)	98.7
COc1cc(C2c3cc4c(c(O)c3CC3COC(=O)C32)OCO4)cc(OC)c1O (stereo unspecified)	99.6
COC(=O)c1cnc(-n2ncc(C#N)c2N)nc1C(F)(F)F	104.0
SMILES	Vaccinia pol inh
O=C(Nc1ccc(Cl)cc1)C1=Cc2ccccc2OC1	64.6*
CC[n+]1c(/C=C/Nc2ccccc2)sc2ccccc21	98.8
O=C(NC1=NCCCCCN1)Nc1cccc(Cl)c1	100.0
CC(C(=O)O)N1C(=O)/C(=C/c2cccc3ccccc23)SC1=S (stereo unspecified)	84.8
CC(C)(C)n1nc(-c2ccc(Cl)cc2)c2c(N)ncnc21	98.8
N#Cc1c(N)n(CCc2ccccc2)c2nc3ccccc3nc12	94.1
c1cncc(-c2nc(-c3ccc4ccccc4c3)cs2)c1	97.1
CCN1CN=C(Nc2nc(C)c3cc(C)ccc3n2)NC1	48.6*
Cc1cc(Nc2ccccc2)n(C(C)(C)C)n1	94.7
O=C(O)C(Cc1ccccc1)N1C(=O)/C(=C/c2ccccc2)SC1=S (stereo unspecified)	97.0
O=C(Nc1ccccc1)Nc1ccc(C(=O)N2CCCCC2)cc1	99.7
Cc1cc(Nc2ccccc2)n(-c2ccccc2C(=O)O)n1	86.5*
CCOc1ccccc1C(=O)N1c2ccccc2Sc2ccccc21	100.1
COC(=O)c1ccc(-n2ccnc2)cc1	90.9
Cc1cc(Cl)ccc1NS(=O)(=O)c1ccc2c(c1)[C@H]1C=CC[C@H]1[C@@H](c1ccccc1)N2	100.7
CN1C2CCC1CC(NC(=O)CSc1ccc(Cl)cc1)C2 (stereo unspecified)	99.4
CCc1ccc(Nc2c3c(nc4ccccc24)CCC3)cc1	85.8

High-throughput results from PubChem BioAssay.
